mHTT CaM bind – mHTT-calmodulin interaction abrogation; P42858; AlphaScreen His-mHTT/GST-CaM binding, luminescence; inhibition, % at 15 µM; actives 3.6% (n = 190,000); AID 1671202
Pf apPOL inh – Pf-apPOL DNA polymerase inhibition; Recombinant Pf-apPOL, molecular beacon fluorescence, 1.5 h; inhibition, % at 10 µM; actives 0.25% (n = 210,000)
Hits are given with their value; n = inactive; x = no result shown. The list is not random: actives were taken first. Their share in the collection is about 3.5%. Rule as the data show it: active = inhibition above about 50%; inactive = the rest.

SMILES	mHTT CaM bind	Pf apPOL inh
OC(C#CC(O)(c1ccccc1)c1ccccc1)c1cccs1 (centres undefined)	n	n
CC1CCN(Cc2cc(Cn3ccnc3)c3cccnc3c2O)CC1	100	n
CCN1CCN(C(=O)C2CCc3sc(C(=O)N4CCCC4)cc3C2)CC1 (centres undefined)	n	n
O=C(NC(c1cccc([N+](=O)[O-])c1)c1cc(Cl)c2cccnc2c1O)c1cccnc1 (centres undefined)	79	n
COCCCNC(=O)Cn1c(C)c(C#N)c2ccccc21	n	n
CCc1ccc(NC(=O)Cn2nc3c(cc2=O)CC(C)CC3)cc1 (centres undefined)	n	n
CCOC(=O)c1sc(N)nc1C	x	n
N#CC1=C(N)Oc2n[nH]c(-c3ccccn3)c2C1c1ccc([N+](=O)[O-])s1 (centres undefined)	99.0	n
CCc1nc(SCC(=O)NCc2ccccc2)c(C#N)cc1C	n	n
NS(=O)(=O)c1ccc2c(c1)C1C=CCC1C(c1ccc(Cl)cc1Cl)N2 (centres undefined)	79	n
Brc1ccc(-c2cc3ccccn3c2)cc1	n	n
CCC(=O)Nc1c(C)nn(-c2ccc([N+](=O)[O-])cc2)c1C	n	n
COC(=O)C12CC3CC(CC(NC(=O)c4ccc(Cn5ccnc5)cc4)(C3)C1)C2	n	n
COc1ccc(NC(=O)c2cccc(C)c2)c(OC)c1	n	n
Oc1ccc(C=Nc2c(-c3ccco3)nc3ccc(Cl)cn23)cc1	52	n
CCc1nn(-c2ccccc2Cl)c(CC)c1C(=O)N1CCN(CC)CC1	n	n
Cc1cccc(C2=NN(c3ccc(Br)cc3)[C@@H](C(=O)N3CCOC3=O)[C@@H]2c2ccc(Cl)cc2)c1	80	n
COc1ccc(C2(CNC(=O)c3ccccc3[N+](=O)[O-])CCCC2)cc1OC	100	n
Cc1ccc(C2C3=C(CC(c4ccco4)CC3=O)NC3=C2C(=O)c2ccccc23)cc1 (centres undefined)	n	n
O=C(CN1N=C(c2ccc(Cl)cc2)CCC1=O)NCCc1ccc(Cl)cc1	n	n
COc1cc(CNc2cccc(F)c2)c([N+](=O)[O-])cc1OC	60.7	n
Cc1[nH]nc2c1C(c1ccc3c(c1)OCO3)C(C#N)=C(N)O2 (centres undefined)	n	n
Oc1c(C(Nc2ccc(Cl)cc2)c2ccccn2)ccc2cccnc12 (centres undefined)	100	n
CCN(CC)c1ncnc2sc(C(=O)Nc3ccccn3)c(C)c12	n	n
Cc1ccc(CC(=O)N2CCc3[nH]nc(C(=O)N4CCCC4)c3C2)cc1	n	n
SMILES	mHTT CaM bind	Pf apPOL inh
Cc1ccc(NS(=O)(=O)c2ccc3[nH]c4c(c3c2)CCCCC4)nc1	60	n
O=C(c1cccc2c1NC(c1ccc(Cl)cc1Cl)C1CC=CC21)N1CCCC1 (centres undefined)	n	n
COc1ccc(OC)c(NC(=O)C2CCCN(S(=O)(=O)c3c(C)[nH]c(=O)[nH]c3=O)C2)c1 (centres undefined)	n	n
COc1ccc(C(=O)NCC2CC(=O)N(Cc3ccccc3)C2)cc1 (centres undefined)	n	n
COc1ccc(-c2nc3n(n2)C(c2ccc(OC)cc2)C2=C(CCCC2=O)N3)cc1 (centres undefined)	n	n
O=C(NCCC1=CCCCC1)C(=O)NCC1CCN(C2CCCC2)CC1	n	n
OC(COc1ccc(C23CC4CC(CC(C4)C2)C3)cc1)CN1CCCCC1 (centres undefined)	100	n
Cc1ccccc1-n1nc2c(c1NC(=O)c1cccc([N+](=O)[O-])c1)CSC2	n	n
COCOCCn1cc(CN2CCS(=O)(=O)N(Cc3ccc(-c4ccc(F)cc4)cc3)C(CC(C)C)C2=O)nn1 (centres undefined)	69.4	n
Cc1ccc(C2=NC3(CCN(CC(=O)NCc4ccc(Cl)cc4)CC3)NC2=O)cc1	n	n
COc1ccc(CNc2ccc(F)c(Cl)c2)c(OC)c1OC	54	n
Cc1cc2[nH]c3c(c2cc1C)CC(NC(=O)C1CCCC1)CC3 (centres undefined)	n	n
COc1ccc(N=C2SC(CC(=O)Nc3ccc(C(=O)O)cc3)C(=O)N2C)cc1 (centres undefined)	n	n
CC(C)NC(=O)c1ccc2c(c1)NC(=O)C1CCCCN21 (centres undefined)	n	n
CCNC(=O)C1CC(c2ccc(F)c(C)c2)CN(C(C)=O)C1 (centres undefined)	n	n
CC(=O)c1ccc2c(c1)C1C=CCC1C(c1cc3c(cc1Br)OCO3)N2 (centres undefined)	n	n
Cc1ccc(C2CC(C(F)(F)F)n3nc(C(=O)Nc4cccnc4)cc3N2)cc1 (centres undefined)	n	n
Cc1cccc(N2CCN(C(=O)c3cccc([N+](=O)[O-])c3C)CC2)c1C	n	n
O=C(COc1ccc(Cl)cc1)NCCSc1c[nH]c2ccccc12	n	n

Screening results deposited in PubChem BioAssay by University of Kansas High Throughput Screening Laboratory.
